In PubChem BioAssay (NCI):
About 83,000 compounds went through this panel and 20% of them were active in at least one assay; those are over-represented in the sample as a whole.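 Negative percent growth values reflect cell death: -40 means 40% of the cells present at the start died, and -100 means all died.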 The source made the active and inactive calls. The calls were made as follows: active = growth percent below 10; inactive = the rest.

Key:
Assay in all cases: NCI-60 one-dose screen, 48 h (100 = growth as untreated, 0 = no growth, -100 = all killed)
Settings in all cases: 10 µM unless noted
SK-MEL-2 melanoma = system: SK-MEL-2 melanoma
EKVX NSCLC = system: EKVX NSCLC
SN12C renal = system: SN12C renal
UO-31 renal = system: UO-31 renal
TK-10 renal = system: TK-10 renal
ACHN renal = system: ACHN renal
CAKI-1 renal = system: CAKI-1 renal
A498 renal = system: A498 renal
CCRF-CEM leukemia = system: CCRF-CEM leukemia

Measured: growth

O=C(Nc1ccc(-n2cc(-c3ccncc3)c(-c3ccc(Cl)c(O)c3)n2)cc1)N1CCOCC1
inactive: SK-MEL-2 melanoma 110% | EKVX NSCLC 102% | SN12C renal 99.2% | UO-31 renal 75.6% | TK-10 renal 117% | ACHN renal 97.6% | CAKI-1 renal 105% | A498 renal 121%

COc1cccc(-c2nn(-c3ccccc3)cc2-c2ccnc(NCCNC(=O)Nc3ccc(Cl)c(Cl)c3)c2)c1
active: SK-MEL-2 melanoma -12.1% | UO-31 renal -13.1% | A498 renal -9.43% | CCRF-CEM leukemia 8.1%
inactive: EKVX NSCLC 46.3% | SN12C renal 11.5% | TK-10 renal 40.2% | ACHN renal 14.6% | CAKI-1 renal 24.5%

O=C(NCCCNc1cc(-c2cn(-c3ccccc3)nc2-c2cccc(O)c2)ccn1)c1cccc(O)c1
inactive: SK-MEL-2 melanoma 83.5% | EKVX NSCLC 71.4% | SN12C renal 76.6% | UO-31 renal 85.8% | TK-10 renal 115% | ACHN renal 89.4% | CAKI-1 renal 98.4% | A498 renal 102% | CCRF-CEM leukemia 40.5%

CCc1c2c(nc3ccc(OC(=O)NCc4ccc(B5OC(C)(C)C(C)(C)O5)cc4)cc13)-c1cc3c(c(=O)n1C2)COC(=O)[C@]3(O)CC
inactive: EKVX NSCLC 35.3%
active: SK-MEL-2 melanoma -28% | SN12C renal -0.279% | UO-31 renal -67.7% | TK-10 renal 0.387% | ACHN renal -61.5% | CAKI-1 renal -43.3% | A498 renal -63.1%

FC(F)(F)c1cc(Nc2ccc3cc(OCCCN4CCOCC4)ccc3n2)ccc1Cl
inactive: SK-MEL-2 melanoma 46% | EKVX NSCLC 62.2% | SN12C renal 49.4% | UO-31 renal 27.6% | TK-10 renal 43.3% | ACHN renal 29.5% | CAKI-1 renal 86.1% | A498 renal 36.4%
active: CCRF-CEM leukemia 3.89%

CCOc1c(C#N)nnc2c(C#N)c(NC(=O)c3ccccc3)nn12
inactive: SK-MEL-2 melanoma 112% | EKVX NSCLC 93.8% | SN12C renal 100% | UO-31 renal 86.3% | TK-10 renal 116% | ACHN renal 98.4% | CAKI-1 renal 93.7% | A498 renal 93.4% | CCRF-CEM leukemia 102%

COc1cc(-c2nc(N3CCN(C)CC3)c3ccccc3n2)cc(OC)c1OC
inactive: SK-MEL-2 melanoma 81.2% | EKVX NSCLC 67.2% | SN12C renal 82.6% | UO-31 renal 45% | TK-10 renal 94.1% | ACHN renal 47.5% | CAKI-1 renal 50.3% | A498 renal 21.6% | CCRF-CEM leukemia 99.3%

O=C(CCCCCCN1CC(=O)N2[C@@H](c3ccccc3Cl)c3[nH]c4ccccc4c3C[C@H]2C1=O)NO
inactive: SK-MEL-2 melanoma 70.1% | EKVX NSCLC 82.2% | SN12C renal 70.1% | UO-31 renal 55.6% | TK-10 renal 68.9% | ACHN renal 81.7% | CAKI-1 renal 71.4% | A498 renal 73.5% | CCRF-CEM leukemia 17.8%

CCN1C(=O)N(CC)C2C1NN=c1s/c(=C\c3cccs3)c(=O)n12 (stereo not drawn)
active: TK-10 renal 5.35% | A498 renal -12.4%
inactive: SK-MEL-2 melanoma 42% | EKVX NSCLC 60.6% | SN12C renal 29.7% | UO-31 renal 50.2% | ACHN renal 42.2% | CAKI-1 renal 35.4% | CCRF-CEM leukemia 26.6%

O=C(Nc1ccccc1Cl)Oc1ccc(-c2ccccc2)cc1
inactive: SK-MEL-2 melanoma 120% | EKVX NSCLC 98% | SN12C renal 98.9% | UO-31 renal 84.5% | TK-10 renal 118% | ACHN renal 101% | CAKI-1 renal 81.8% | A498 renal 167% | CCRF-CEM leukemia 120%

Cc1nn(-c2ccccc2)c2nc3c(c(-c4ccc(Cl)cc4)c12)CNC1(CCSCC1)N3
inactive: SK-MEL-2 melanoma 134% | EKVX NSCLC 94% | SN12C renal 108% | UO-31 renal 94.9% | TK-10 renal 107% | ACHN renal 103% | CAKI-1 renal 95.4% | A498 renal 89.1% | CCRF-CEM leukemia 118%

Cc1c(O)cc(-c2cnc(N/N=C\c3ccc(Cl)cc3)s2)c(O)c1C
inactive: SK-MEL-2 melanoma 101% | EKVX NSCLC 64.3% | SN12C renal 87.5% | UO-31 renal 75.5% | TK-10 renal 120% | ACHN renal 100% | CAKI-1 renal 92% | A498 renal 103%

Cc1cc(NCc2cc(Nc3ccnc4cc(Cl)ccc34)ccc2F)nc(N2CCN(c3ccccc3)CC2)n1
inactive: SK-MEL-2 melanoma 84.5% | EKVX NSCLC 64.8% | SN12C renal 49.9% | UO-31 renal 36.1% | TK-10 renal 88.7% | ACHN renal 69.2% | CAKI-1 renal 72.3% | A498 renal 14.1%

COc1ccc(NC(=O)c2nc(-c3cc(OC)c(OC)c(OC)c3)n(-c3cccc4ccccc34)n2)cc1OC
active: UO-31 renal 6.34%
inactive: SK-MEL-2 melanoma 43.7% | EKVX NSCLC 44.6% | SN12C renal 52.9% | TK-10 renal 44.8% | ACHN renal 30.6% | CAKI-1 renal 20.1% | A498 renal 42.6%

COc1ccc2nc(NNC(=O)c3cnccn3)c3cccn3c2c1
inactive: SK-MEL-2 melanoma 46.1% | TK-10 renal 30.7%
active: EKVX NSCLC 2.79% | SN12C renal 8.52% | UO-31 renal -17% | ACHN renal -22.8% | CAKI-1 renal 4.46% | A498 renal -11.5%

CC(C)CCC[C@@H](C)[C@H]1CC[C@H]2[C@@H](Nc3ccc(O)cc3)CCC[C@]12C
inactive: SK-MEL-2 melanoma 86.1% | EKVX NSCLC 109% | SN12C renal 108% | TK-10 renal 83% | ACHN renal 78.8% | CAKI-1 renal 37.7% | A498 renal 67.6% | CCRF-CEM leukemia 32.2%
active: UO-31 renal 7.74%

CCN(CC)Cc1cccc(C(=O)OC)c1
inactive: SK-MEL-2 melanoma 100% | EKVX NSCLC 95.7% | SN12C renal 105% | UO-31 renal 103% | TK-10 renal 92.5% | ACHN renal 96.6% | CAKI-1 renal 97.2% | A498 renal 115% | CCRF-CEM leukemia 76.3%

COc1cccc(C(=O)NCCNc2cc(-c3cn(-c4ccccc4)nc3-c3cccc(OC)c3)ccn2)c1
inactive: SK-MEL-2 melanoma 57.2% | EKVX NSCLC 69% | SN12C renal 74.4% | UO-31 renal 39.9% | TK-10 renal 80.4% | ACHN renal 69.8% | CAKI-1 renal 69.2% | A498 renal 59%

Cc1cc(NCc2cc(Nc3ccnc4cc(Cl)ccc34)ccc2F)nc(N2CCN(C)CC2)n1
inactive: EKVX NSCLC 31% | SN12C renal 36.8% | CAKI-1 renal 61.8%
active: SK-MEL-2 melanoma -70.7% | UO-31 renal -8.37% | TK-10 renal -16% | ACHN renal 5.12% | A498 renal -26.8% | CCRF-CEM leukemia -13.5%

Cc1ccc(Nc2nc(N)nc(CSCC(=O)NN)n2)cc1
inactive: SK-MEL-2 melanoma 109% | EKVX NSCLC 102% | SN12C renal 94.6% | UO-31 renal 88.2% | TK-10 renal 115% | ACHN renal 101% | CAKI-1 renal 89.8% | A498 renal 77.7%

CCCCCc1nc2c(c3c1CCCC3)CCCC2
inactive: SK-MEL-2 melanoma 80% | EKVX NSCLC 77.1% | SN12C renal 93.3% | UO-31 renal 47% | TK-10 renal 77.2% | ACHN renal 82.9% | CAKI-1 renal 60.9% | A498 renal 84.3% | CCRF-CEM leukemia 59.9%

CCN1C(=O)N(CC)C2Nn3c(s/c(=C\c4cccc([N+](=O)[O-])c4)c3=O)=NC21 (stereo not drawn)
active: A498 renal 5.28%
inactive: SK-MEL-2 melanoma 73.3% | EKVX NSCLC 72.7% | SN12C renal 48.6% | UO-31 renal 56.8% | TK-10 renal 17.9% | ACHN renal 50.5% | CAKI-1 renal 35.3%

Cc1cc(NCc2cc(Nc3ccnc4cc(Cl)ccc34)ccc2F)nc(Cl)n1
inactive: SK-MEL-2 melanoma 54.6% | EKVX NSCLC 39.4% | SN12C renal 37.2% | UO-31 renal 30% | TK-10 renal 38.1% | ACHN renal 46.6% | CAKI-1 renal 56.5% | A498 renal 41.3% | CCRF-CEM leukemia 42.8%

COC(=O)[C@]12CC[C@@H](C)[C@H](C)[C@@H]1C1=CC[C@@H]3[C@@]4(C)C(C=O)=C[C@@](C)(COC(C)=O)[C@@H]4[C@H](O)C[C@@]3(C)[C@]1(C)CC2
active: SK-MEL-2 melanoma -25.4% | SN12C renal -19.3% | UO-31 renal -26.2% | TK-10 renal -8.86% | ACHN renal -54.3% | CAKI-1 renal 1.42% | CCRF-CEM leukemia 1.74%
inactive: EKVX NSCLC 20% | A498 renal 28.3%

O=C1/C(=C/c2ccc(F)cc2)C=C(c2ccccc2)N1CCc1ccccc1
inactive: SK-MEL-2 melanoma 55.5% | EKVX NSCLC 56.9% | SN12C renal 58.3% | UO-31 renal 51% | TK-10 renal 62.4% | ACHN renal 38.6% | CAKI-1 renal 76% | A498 renal 81.3% | CCRF-CEM leukemia 95%

COC(=O)CCC1=C(C)C2=NC1=CC1=NC(=CC3=NC(=Cc4[nH]c(/c(=C(/C)O)c4C)=C2)C(C(C)=O)=C3C)C(C)=C1CCC(=O)OC
inactive: SK-MEL-2 melanoma 102% | EKVX NSCLC 99.7% | SN12C renal 97.8% | UO-31 renal 100% | TK-10 renal 123% | ACHN renal 103% | CAKI-1 renal 98.8% | A498 renal 90.1% | CCRF-CEM leukemia 101%

Clc1cccc(Cl)c1/C=C/c1cc(/C=C/c2c(Cl)cccc2Cl)[nH]n1
inactive: SK-MEL-2 melanoma 32.4% | EKVX NSCLC 42% | SN12C renal 40.4% | UO-31 renal 51% | TK-10 renal 52.2% | ACHN renal 48.9% | CAKI-1 renal 30.1% | A498 renal 19%

N[C@@H](CCCCNCC(=O)O)C(=O)O
inactive: SK-MEL-2 melanoma 115% | EKVX NSCLC 96.9% | SN12C renal 101% | UO-31 renal 91% | TK-10 renal 98.1% | ACHN renal 96.8% | CAKI-1 renal 96.9% | A498 renal 85.4%

CCC(CO)Nc1nc2ccc(Cl)cc2c2ccccc12 (stereo not drawn)
active: A498 renal -19%
inactive: SK-MEL-2 melanoma 84.1% | EKVX NSCLC 47.9% | SN12C renal 71.1% | UO-31 renal 39.5% | TK-10 renal 54.3% | ACHN renal 73.9% | CAKI-1 renal 40.9% | CCRF-CEM leukemia 56.5%

COc1cccc(-c2nn(-c3ccccc3)cc2-c2ccnc(NCCCNC(=O)Nc3ccc(Cl)c(Cl)c3)c2)c1
inactive: EKVX NSCLC 37.8% | SN12C renal 37.5% | TK-10 renal 45.7% | ACHN renal 32.9% | CAKI-1 renal 24%
active: SK-MEL-2 melanoma -53.9% | UO-31 renal -34.4% | A498 renal 4.95%
